TSHR antag: human thyrotropin receptor antagonism | activity change, negative = inhibition, % at 11.5 µM | 0.2% of 330,000 active | P16473 | TSHR-expressing cells, TSH-stimulated cAMP HTRF, 2 h; hits give low values;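 active = activity change below a set negative limit, meaning inhibition stronger than a set level, cut at about -70% in these data; inconclusive = activity change between two set negative limits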
Target sequence (P16473 whole entry, looked up): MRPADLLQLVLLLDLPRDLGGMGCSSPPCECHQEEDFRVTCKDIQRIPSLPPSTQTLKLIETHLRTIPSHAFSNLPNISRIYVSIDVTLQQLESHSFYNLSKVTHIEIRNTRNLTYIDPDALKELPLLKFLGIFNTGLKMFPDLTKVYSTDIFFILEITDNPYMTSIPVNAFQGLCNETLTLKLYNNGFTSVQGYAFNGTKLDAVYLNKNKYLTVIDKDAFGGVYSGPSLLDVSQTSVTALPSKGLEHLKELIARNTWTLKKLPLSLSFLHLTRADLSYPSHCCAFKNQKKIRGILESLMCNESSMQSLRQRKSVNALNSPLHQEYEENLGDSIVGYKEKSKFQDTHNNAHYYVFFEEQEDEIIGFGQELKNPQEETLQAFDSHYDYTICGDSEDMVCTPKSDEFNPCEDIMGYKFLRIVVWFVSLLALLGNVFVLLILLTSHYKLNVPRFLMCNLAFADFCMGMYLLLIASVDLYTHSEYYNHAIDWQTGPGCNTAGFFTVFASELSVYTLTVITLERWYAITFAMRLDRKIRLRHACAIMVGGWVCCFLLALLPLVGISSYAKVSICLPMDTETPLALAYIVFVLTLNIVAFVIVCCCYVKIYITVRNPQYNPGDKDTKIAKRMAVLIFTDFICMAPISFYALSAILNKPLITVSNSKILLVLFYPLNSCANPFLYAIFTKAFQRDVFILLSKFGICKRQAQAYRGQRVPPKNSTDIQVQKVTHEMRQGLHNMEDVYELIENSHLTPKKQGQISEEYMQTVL
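TSHR-expressing cells, 200/well, pre-treated with compound, then stimulated with EC80 TSH (4nM final) for 2 hours at 37 deg C. cAMP measured by competitive HTRF: anti-cAMP cryptate antibody in lysis buffer plus cAMP-d2, read after 30 minutes at room temperature.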
Coupling enz: coupling enzyme interference in Giardia aldolase counter-screen. coupling enzyme system counterscreen, AmpLite Red fluorescence. activity change, negative = inhibition, % at 58.2 µM, hits read low. 0.67% of 290,000 active. AID 2472; in the data active = activity change below about -30%
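Counterscreen of the coupled detection system alone, without aldolase: glyceraldehyde-3-phosphate coupling enzymes plus AmpLite Red readout. Compounds at 57.5 uM final, 10 min RT preincubation, 20 min RT reaction, fluorescence 525/598 nm.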
RORgamma inh: blocks mouse ROR gamma transcriptional activity | Potency, µM (doses to about 53.6 µM), without a hit: top-dose activity change, negative = inhibition, most hits filed as inhibitors | 5.4% of 310,000 active | Drosophila S2 Gal4-RORgamma UAS-luciferase reporter, 20 h | AID 2551 | P51450; also: potency is read from the fitted curve at half-maximal effect; nearly all actives have a fitted effect of over 60% in size
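Compounds are pin-transferred onto Drosophila Schneider cells expressing a copper-inducible Gal4–ROR gamma transactivation domain fusion. After 1 hr, copper sulfate is added to 700 uM final; luciferase is read 20 hr later.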
ELG1 DNA repair: ELG1-dependent DNA repair inhibition; HEK293T ELG1-luciferase reporter, luminescence, 16 h; DNA damage induced by 5-fluorouridine; Potency, µM (highest dose often 46.1 µM), inactives show at the highest dose activity change, negative = inhibition, hits mostly inhibitors; 2.3% of 330,000 active; AID 504467; also: potency is read from the fitted curve at half-maximal effect; nearly all actives have a fitted effect of over 55% in size
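Quantitative HTS, concentration-response format. 2,000 cells/well co-treated with 5-fluorouridine and compound, 16 hr in 5% CO2 at 37 °C; ONE-Glo luminescence read after 30 min.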
Gal4-VP16 FLuc: inhibits Gal4-VP16 luciferase reporter, ROR gamma counter-screen | Drosophila S2 Gal4-VP16 UAS-luciferase, luminescence, 20 h | Potency, µM (doses to about 53.6 µM), without a hit: at the highest dose activity, negative = inhibition, most hits filed as inhibitors | 3.5% of 310,000 active;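 also: Gal4-VP16 expression switched on by copper sulfate through the metallothionein promoter; potency is read from the fitted curve at half-maximal effect; nearly all actives have a fitted effect of over 50% in size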
* = called active by the depositor; u = inconclusive; x = not tested or not shown; [ ] = remark or other dose. The list is not random: actives were taken first. Their share in the collection is about 8%. Unless noted, calls follow the shape of the dose curve; as a rule, active = well fitted curve in the direction sought with a large enough effect; inconclusive = small, poorly fitted or top-dose-only effect, or another doubt; inactive = no such curve, though single readings can be large; an effect the other way counts as inactive or inconclusive. % is scaled to controls: 0 for no effect and ±100 for the full control effect.

SMILES	TSHR antag	Coupling enz	RORgamma inh	ELG1 DNA repair	Gal4-VP16 FLuc
COc1ccc2[nH]cc(CCNc3cc(-c4ccoc4)ncn3)c2c1	x	0.7	11.2%	x	2.5%
CC(C)C(=O)Nc1ncc(Cc2ccccc2Cl)s1	-10.2	1.6	u	5.6%	5.4%
CCc1c2c(nc3ccc(OC)cc13)OC(CC)C2 (stereo unspecified)	x	2.1	-29.6%	x	21.4%
Cc1nn(Cc2ccc(Cl)c(Cl)c2)c(C)c1NC(=O)c1cc(-c2ccc3c(c2)OCO3)on1	27.0	2.4	1.3%	u	-10.8%
CCOc1cccc(/C=C/c2ccc3cccc(O)c3n2)c1OC	-5.0	-8.4	2.82µM*	u	12.6µM*
O=c1cc(Cn2ccnc2)c2cc(O)ccc2o1	0.4	0.5	-6.3%	-10.0%	-3.4%
Cc1cccc(Nc2nnc(SCC3CCCCO3)s2)c1 (stereo unspecified)	-4.5	-0.7	10µM*	u	-10.6%
CN(Cc1ccccc1N1CCCC1)C(=O)c1cc2cc(Cl)ccc2o1	12.8	x	x	-15.6%	x
Cc1nc(NC(=S)NC(=O)c2cccs2)ccc1Br	-11.4	-0.4	1.41µM*	u	12.6µM*
O=S(=O)(O)c1ccccc1	x	x	24.0%	x	-4.0%
CCOC(=O)/C(C#N)=C/c1cn(CCOc2ccc(OC)cc2)c2ccccc12	-1.7	-7.0	24.1%	11.6µM*	-8.3%
COc1ccc(N2CCN(C(=O)CCCN3C(=O)c4cccc5cccc(c45)C3=O)CC2)cc1	-19.4	-3.9	-1.9%	10.3µM*	-7.9%
COc1ccc2c(c1)N(C[C@@H](C)CN(C)C)c1ccccc1S2	x	-0.9	-1.2%[2.98 µM]	x	1.5%[17 µM]
Cc1cccc(CNc2ncncc2-c2ccccc2CN(C)C)c1	x	-3.7	-31.2%	x	4.2%
CCc1nc(NC(C)C)c2oc3ccccc3c2n1	-8.4	-0.7	12.6µM*	-3.3%	-0.8%
Cc1c(C(=O)N2CCCCC2)c(S(=O)(=O)N2CCc3ccccc32)c(C)n1C	1.9	x	-4.4%	-4.9%	-0.9%
COCc1nc2ccccc2n1Cc1ccccc1C	-4.4	-1.0	u	-8.6%	8.6%
C=CCN(CC=C)C(=O)c1ccc2nc(Cc3ccc(OC)c(OC)c3)oc2c1	-9.8	-0.2	u	u	12.6µM*
COc1cccc(CN2CCN(Cc3cc4ccccc4o3)CC2CCO)c1 (stereo unspecified)	-11.3	1.0	6.3%[1.91 µM]	-3.4%	5.0%
Nc1ccc(-c2nc3c(ccc4ccccc43)[nH]2)cc1	-10.8	-0.5	0.891µM*	u	u
COc1ccc(C(=O)NC(=O)Nc2cc(C)ccn2)cc1	0.8	-1.9	0.0398µM*	u	0.178µM*
COc1cc(/C=N\NC(=O)c2sc(N)nc2C)cc(OC)c1OC	39.9	-0.4	0.8%	-11.2%	0.3%
Cc1cc(N2CCCC2)nc2ccc(NC(=S)NC(C)C)cc12	15.3	-13.1	-36.9%	8.2%	-3.0%
O=C(CSc1ccc2nnc(-c3ccc(Cl)cc3)n2n1)N1CCCc2ccccc21	67.3	-3.1	27.8%	u	-4.9%
O=C(Nc1ccc(F)cc1)c1cccc(N2C(=O)C3C4CCC(C4)C3C2=O)c1 (stereo unspecified)	3.7	-0.3	u	u	3.4%
SMILES	TSHR antag	Coupling enz	RORgamma inh	ELG1 DNA repair	Gal4-VP16 FLuc
CC1(C)C(=O)C=C[C@]2(C)C1CC(=O)[C@]1(C)C2CC[C@@]2(C)C(c3ccoc3)OC(=O)C3O[C@@]321 (stereo partly specified)	x	-0.1	u	x	5.2%
CC1SCC(=NOCc2ccccc2)CS1 (stereo unspecified)	-70.4*	2.3	32.3%	u	-1.5%
COc1ccc(-c2nnc(SCC(=O)NCCC(C)C)nc2-c2ccc(OC)c(OC)c2)cc1OC	0.0	0.1	10.0%	u	-2.8%
CC(C)C[C@H](NC(=O)c1nc[nH]c1C(=O)NCCCCCNC(=O)OC(C)(C)C)C(=O)OC(C)(C)C	-7.6	-17.0	3.16µM*	u	7.08µM*
OCCOC[C@H]1O[C@H](OCCO)[C@H](OCCO)[C@@H](OCCO)[C@@H]1OCCO (tested in a mixture with another compound)	x	x	7.9%	x	-8.2%
Cc1cccc(NC(=O)CCC(=O)N/N=C/c2cc([N+](=O)[O-])ccc2O)c1	-7.6	-1.3	8.91µM*	u	-7.3%
CCc1ccc(NC(=S)N2CCCC(C(F)(F)F)C2)cc1 (stereo unspecified)	1.1	-0.5	12.6µM*	u	u
O=C(N/N=C/c1cc([N+](=O)[O-])cc([N+](=O)[O-])c1O)/C(=C\c1cccs1)NC(=O)c1ccccc1	-14.4	13.9	11.2µM*	8.6%	u
Cn1c(CSc2nc3ccccc3n2C)nc2ccccc21	10.1	x	10µM*	u	-22.6%
Cc1noc(C)c1S(=O)(=O)N1CCC(C(=O)N2CCN(c3ccc(Cl)cc3)CC2)CC1	-12.4	-1.7	39.2%	u	-5.7%
COC(=O)c1c(C)[nH]c(C(=O)C(C)OC(=O)C2CC2)c1C (stereo unspecified)	-0.9	x	x	-2.8%	x
[O-]/C(=C(\C(=S)Nc1cccc2ccccc12)[n+]1ccccc1)c1ccc2c(c1)OCCO2	x	-46.4*	12.6µM*	7.0%	u
NC(=O)COc1ccc(NC(=O)CC23CC4CC(CC(C4)C2)C3)cc1	24.3	-0.8	-2.5%	-9.3%	-11.1%
NC1=NC(=O)/C(=C/c2ccccc2OS(=O)(=O)c2ccccc2)S1	-7.9	-5.2	0.0%	-11.9%	-3.2%
CC1(C)Cc2c(C#N)c(SCCO)nc(N3CCOCC3)c2CO1	-5.0	4.6	2.0%	u	0.8%
CC(C)(C)CC(=O)NC(=S)NCc1ccco1	-4.0	0.8	4.47µM*	-4.7%	u
CC1CCc2nc(NC(=O)c3cc(C(C)(C)C)nn3C)sc2C1 (stereo unspecified)	-2.2	1.9	-12.7%	u	-10.6%
CCc1nnc(NC(=O)c2nc(Cl)ccc2Cl)s1	2.8	x	u	16.0%	12.7%
CCCCCn1nc(C)c(/C=N/NC(=O)c2ccoc2C)c1C	-9.7	2.1	u	u	8.91µM*
Cc1cc(C(=O)CSc2nc3ccc(Cl)cc3[nH]2)c(C)n1CC1CCCO1 (stereo unspecified)	-35.2	1.0	0.0%	23.1µM*	u
COc1ccc2cc(C#N)c(N3CCN(C(=O)c4ccccc4C)CC3)nc2c1	9.0	4.6	0.4%	13µM*	9.7%
O=C(CCC(=O)N/N=C/c1ccccc1O)NCc1ccccc1	3.5	1.7	20µM*	-11.7%	-24.2%
CCCCS(=O)(=O)/C=C\C=C/S(=O)(=O)CCCC	u	0.2	0.708µM*	8.2µM*	0.891µM*
CN(C)C(=O)c1ccc(NC(=O)COc2cccc3c2OC(C)(C)C3)cc1	-6.3	x	x	1.9%	x
O=C(NC1CCCCC1)C(c1cccnc1)N(C(=O)CCl)c1cccc(Cl)c1 (stereo unspecified)	-2.4	-1.3	12.6µM*	20.6µM*	u
COc1ccc2[nH]c(C)c(CCNC(=S)Nc3ccc(F)cc3)c2c1	1.3	-11.0	3.98µM*	u	3.55µM*

Assay outcomes from PubChem BioAssay.
